{"source": "PubChem BioAssay (NCATS)", "note": "Inconclusive results are not listed. A call without a number means that no potency is given here. Activity calls are given as the source filed them. The call rests on the fitted dose curve; in most records, active means well fitted curve in the direction sought with a large enough effect; inconclusive means small, poorly fitted or top-dose-only effect, or another doubt; inactive means no such curve, though single readings can be large; an effect the other way counts as inactive or inconclusive."}
{"target": "Single-stranded DNA cytosine deaminase (Homo sapiens) (UniProt Q9GZX7)", "sequence (Q9GZX7 whole entry, looked up)": "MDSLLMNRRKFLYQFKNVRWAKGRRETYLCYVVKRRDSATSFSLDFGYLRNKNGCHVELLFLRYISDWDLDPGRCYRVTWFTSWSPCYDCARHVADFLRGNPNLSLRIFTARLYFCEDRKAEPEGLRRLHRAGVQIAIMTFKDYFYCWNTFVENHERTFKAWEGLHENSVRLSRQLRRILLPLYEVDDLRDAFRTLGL", "assay": "Validation qHTS assay for inhibitors of Activation Induced Cytidine Deaminase (AID): AID signal (AID 1347429)", "conditions": "Recombinant AID, FRET ssDNA deamination with UDG, fluorescence; series mostly up to 115 µM", "procedure,_shortened": "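Compounds (final up to 114 uM) preincubated with AID plus UDG; 250 nM DJC20/DJC23 substrate mix (4x stock) added, 4 hr at room temperature, then NaOH, 30 min. Read 1 fluorescence at 540 nm excitation, 590 nm emission.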"}
{"smiles": "Cc1nn(-c2ccccc2)c(C)c1/C=N/N1CCN(Cc2ccccc2)CC1", "outcome": "inactive"}
{"smiles": "N[C@@H](Cn1ccc(=O)c(O)c1)C(=O)O", "outcome": "inactive"}
{"smiles": "COc1ccccc1N1CCN(CCN2C(=O)CC3(CCCC3)CC2=O)CC1", "outcome": "inactive"}
{"smiles": "O=C1NC(c2cccc([N+](=O)[O-])c2)=CCN1c1ccccc1O", "outcome": "inactive"}
{"smiles": "CCN(CC)CCNC(=O)c1ccc(NS(C)(=O)=O)cc1", "outcome": "inactive"}
{"smiles": "O=C1NC(=O)/C(=C/c2ccc3c(c2)OC(F)(F)O3)S1", "outcome": "inactive"}
{"smiles": "Brc1ccc([C@H]2CN3CCSC3=N2)cc1", "outcome": "inactive"}
{"smiles": "NC(N)=NCCCCN=C(N)N", "outcome": "inactive"}
{"smiles": "C[N+](C)(C)CCO", "outcome": "inactive"}
{"smiles": "CN(C)c1cc2c(Nc3ccc4c(cnn4Cc4ccccc4)c3)ncnc2cn1", "outcome": "inactive"}
{"smiles": "COC(=O)C1=CO[C@@H](O)[C@@H]2C(CO)=CC[C@H]12", "outcome": "inactive"}
{"smiles": "Cn1cnc2c(NCc3ccccc3)nc(NCCO)nc21", "outcome": "inactive"}
{"smiles": "Nc1ncnc2n[nH]c(Nc3ccc(F)cc3)c12", "outcome": "inactive"}
{"smiles": "Clc1ccc2c(c1)N=C(N1CCNCC1)c1ccccc1N2", "outcome": "inactive"}
{"smiles": "O=[N+]([O-])c1ccc(-c2nc(-c3ccc(F)cc3)c(-c3ccncc3)[nH]2)cc1", "outcome": "inactive"}
{"smiles": "COc1cccc2c1[C@@H]1CN(CCCCn3c(=O)[nH]c4c(sc5ncc(-c6ccccc6)nc54)c3=O)C[C@@H]1CO2", "outcome": "inactive"}
{"smiles": "CC(C)N(CCC(=O)c1ccc2ccccc2c1)Cc1ccccc1", "outcome": "inactive"}
{"system": "not listed separately", "assay": "Primary qHTS for inhibitors of La Crosse Virus (LACV) - induced cell death in SH-SY5Y cells (AID 1508616);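 further: top concentration of the series differs between compounds; higher means more rescue of cells from virus-induced death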", "conditions": "SH-SY5Y LACV cytopathicity rescue, ATP luminescence, 6 d; series mostly up to 4.29 µM", "procedure,_shortened": "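Rescue of virus-induced death was read as ATPLite luminescence after 6 days at 37C, scaled between DMSO wells with LACV and without virus. Cells were SH-SY5Y, 6000/well, infected at 0.01 MOI after compound addition.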"}
{"smiles": "CSc1ccc(/C=C2/C(C)=C(CC(=O)O)c3cc(F)ccc32)cc1", "outcome": "inactive"}
{"smiles": "Cc1nn(-c2ccccc2)c(C)c1/C=N/N1CCN(Cc2ccccc2)CC1", "outcome": "inactive"}
{"smiles": "N[C@@H](Cn1ccc(=O)c(O)c1)C(=O)O", "outcome": "inactive"}
{"smiles": "CCCC(=O)c1cc(O)c(O)cc1O", "outcome": "inactive"}
{"smiles": "CC(C)(C)C(=O)OCOC(=O)C1N2C(=O)CC2S(=O)(=O)C1(C)C", "note": "(stereo not given)", "outcome": "inactive"}
{"smiles": "COc1ccccc1N1CCN(CCN2C(=O)CC3(CCCC3)CC2=O)CC1", "outcome": "inactive"}
{"smiles": "O=C1NC(c2cccc([N+](=O)[O-])c2)=CCN1c1ccccc1O", "outcome": "inactive"}
{"smiles": "CCN(CC)CCNC(=O)c1ccc(NS(C)(=O)=O)cc1", "outcome": "inactive"}
{"smiles": "Oc1cccc2[nH]ccc12", "outcome": "inactive"}
{"smiles": "O=C1NC(=O)/C(=C/c2ccc3c(c2)OC(F)(F)O3)S1", "outcome": "inactive"}
{"smiles": "Brc1ccc([C@H]2CN3CCSC3=N2)cc1", "outcome": "inactive"}
{"smiles": "NC(N)=NCCCCN=C(N)N", "outcome": "inactive"}
{"smiles": "CCCCC/C=C\\C/C=C\\CCCCCCCC(=O)NC(C)c1ccccc1", "note": "(stereo not given)", "outcome": "inactive"}
{"smiles": "CN(C)[C@@H]1C(=O)C(C(N)=O)=C(O)[C@@]2(O)C(=O)C3=C(O)c4c(O)cccc4C[C@H]3C[C@@H]12", "outcome": "inactive"}
{"smiles": "C[N+](C)(C)CCO", "outcome": "inactive"}
{"smiles": "CCCCCCOC(=O)NC(=N)c1ccc(NCc2nc3cc(C(=O)N(CCC(=O)OCC)c4ccccn4)ccc3n2C)cc1", "outcome": "inactive"}
{"smiles": "CCN(CC)CCOc1ccc(/C(=C(\\Cl)c2ccccc2)c2ccccc2)cc1", "outcome": "inactive"}
{"smiles": "Cc1ccc(-c2ccccc2C#N)cc1", "outcome": "inactive"}
{"smiles": "O=[N+]([O-])c1cncn1CCN1CCOCC1", "outcome": "inactive"}
{"smiles": "CCCC(=O)OCOC(=O)C1=C(C)NC(C)=C(C(=O)OC)C1c1cccc(Cl)c1Cl", "note": "(stereo not given)", "outcome": "inactive"}
{"smiles": "O=C(O)c1ccc(OCCN2CCCCC2)cc1", "outcome": "inactive"}
{"smiles": "N#CSCC(=O)O", "outcome": "inactive"}
{"smiles": "O=C(Nc1ccc(S(=O)(=O)N2CCOCC2)cc1)c1cc(Cl)ccc1NS(=O)(=O)c1ccc(Cl)s1", "outcome": "inactive"}
{"smiles": "Nc1cc(C(F)(F)F)ccc1S", "outcome": "inactive"}
{"smiles": "CN(C)c1cc2c(Nc3ccc4c(cnn4Cc4ccccc4)c3)ncnc2cn1", "outcome": "inactive"}
{"smiles": "COC(=O)C1=CO[C@@H](O)[C@@H]2C(CO)=CC[C@H]12", "outcome": "inactive"}
{"smiles": "Cn1cnc2c(NCc3ccccc3)nc(NCCO)nc21", "outcome": "inactive"}
{"smiles": "Nc1ncnc2n[nH]c(Nc3ccc(F)cc3)c12", "outcome": "inactive"}
{"smiles": "C[C@@H](O[C@H]1OCCN(Cc2n[nH]c(=O)[nH]2)[C@H]1c1ccc(F)cc1)c1cc(C(F)(F)F)cc(C(F)(F)F)c1", "outcome": "inactive"}
{"smiles": "Clc1ccc2c(c1)N=C(N1CCNCC1)c1ccccc1N2", "outcome": "inactive"}
{"smiles": "COC(=O)c1cc(Cl)ccc1NS(=O)(=O)C(F)(F)F", "outcome": "inactive"}
{"smiles": "Cc1ccc(CCn2c3c(c4cc(Cl)ccc42)CN(C)CC3)cn1", "outcome": "inactive"}
{"smiles": "O=[N+]([O-])c1ccc(-c2nc(-c3ccc(F)cc3)c(-c3ccncc3)[nH]2)cc1", "outcome": "inactive"}
{"smiles": "Nc1ccc(O)cc1", "outcome": "inactive"}
{"target": "Calcium and integrin-binding protein 1 (Homo sapiens) (UniProt Q99828)", "sequence (Q99828 whole entry, looked up)": "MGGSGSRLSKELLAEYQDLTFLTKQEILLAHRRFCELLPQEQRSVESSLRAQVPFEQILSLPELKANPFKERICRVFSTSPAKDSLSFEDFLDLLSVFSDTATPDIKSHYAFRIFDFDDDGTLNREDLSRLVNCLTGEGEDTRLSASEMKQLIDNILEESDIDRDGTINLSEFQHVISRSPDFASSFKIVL", "assay": "Confirmatory qHTS for Identification of Calcium Integrin Binding Protein 1 (CIB1) Competitor (AID 1508617); further: nearly all actives have a fitted effect of over 65% in size; further: potency means the concentration at half of the fitted maximal effect", "conditions": "CIB1 binding competition assay, biochemical qHTS; series mostly up to 114 µM", "procedure,_shortened": "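Fluorescence polarization competition: CIB1-GST (1 uM final) in 5 mM HEPES pH 7.4, 125 mM NaCl, 5 mM CaCl2, 0.01% Tween20 preincubated 15 min RT with compound (up to 114 uM), then FITC-alphaIIb peptide (100 nM) added, 15 min RT.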"}
{"smiles": "CCCC(=O)c1cc(O)c(O)cc1O", "Potency": "35.5 µM (active)"}
{"smiles": "O=C(Nc1ccc(S(=O)(=O)N2CCOCC2)cc1)c1cc(Cl)ccc1NS(=O)(=O)c1ccc(Cl)s1", "Potency": "inactive"}
{"smiles": "Nc1cc(C(F)(F)F)ccc1S", "Potency": "22.4 µM (active)"}
{"smiles": "COC(=O)c1cc(Cl)ccc1NS(=O)(=O)C(F)(F)F", "Potency": "inactive"}
{"target": "Calcium and integrin-binding protein 1 (Homo sapiens) (UniProt Q99828)", "assay": "Validation qHTS for Identification of Calcium Integrin Binding protein 1 (CIB1) Competitor (AID 1508618)", "conditions": "CIB1-GST / FITC-alphaIIb peptide fluorescence polarization; series mostly up to 114 µM", "procedure,_shortened": "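CIB1-GST (1 uM final) in 5 mM HEPES pH 7.4, 125 mM NaCl, 5 mM CaCl2, 0.01% Tween20 was preincubated 15 min at room temperature with compound (up to 114 uM), then FITC-alphaIIb peptide (100 nM) added for 15 min; fluorescence polarization read.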"}
{"smiles": "Cc1nn(-c2ccccc2)c(C)c1/C=N/N1CCN(Cc2ccccc2)CC1", "outcome": "inactive"}
{"smiles": "N[C@@H](Cn1ccc(=O)c(O)c1)C(=O)O", "outcome": "inactive"}
{"smiles": "COc1ccccc1N1CCN(CCN2C(=O)CC3(CCCC3)CC2=O)CC1", "outcome": "inactive"}
{"smiles": "CCN(CC)CCNC(=O)c1ccc(NS(C)(=O)=O)cc1", "outcome": "inactive"}
{"smiles": "Brc1ccc([C@H]2CN3CCSC3=N2)cc1", "outcome": "inactive"}
{"smiles": "NC(N)=NCCCCN=C(N)N", "outcome": "inactive"}
{"smiles": "C[N+](C)(C)CCO", "outcome": "inactive"}
{"smiles": "CN(C)c1cc2c(Nc3ccc4c(cnn4Cc4ccccc4)c3)ncnc2cn1", "outcome": "inactive"}
{"smiles": "COC(=O)C1=CO[C@@H](O)[C@@H]2C(CO)=CC[C@H]12", "outcome": "inactive"}
{"smiles": "Cn1cnc2c(NCc3ccccc3)nc(NCCO)nc21", "outcome": "inactive"}
{"smiles": "Nc1ncnc2n[nH]c(Nc3ccc(F)cc3)c12", "outcome": "inactive"}
{"smiles": "Clc1ccc2c(c1)N=C(N1CCNCC1)c1ccccc1N2", "outcome": "inactive"}
{"smiles": "O=[N+]([O-])c1ccc(-c2nc(-c3ccc(F)cc3)c(-c3ccncc3)[nH]2)cc1", "outcome": "inactive"}
{"smiles": "COc1cccc2c1[C@@H]1CN(CCCCn3c(=O)[nH]c4c(sc5ncc(-c6ccccc6)nc54)c3=O)C[C@@H]1CO2", "outcome": "inactive"}
{"smiles": "CC(C)N(CCC(=O)c1ccc2ccccc2c1)Cc1ccccc1", "outcome": "inactive"}
